Source: PubChem (National Center for Advancing Translational Sciences (NCATS))
HCV inhibitor: blocks hepatitis C virus | Huh7.5.1 HCVcc-Cre infection, luciferase reporter, 44 h | Potency, µM (highest dose often 41.8 µM), for inactives: at the highest dose activity change, negative = inhibition, hits mostly inhibitors | 340,000 tested, 3.4% active | AID 651820; active = well fitted inhibition curve with a large enough effect; inconclusive = small, poorly fitted or top-dose-only effect, or another doubt; inactive = no such curve, though single readings can be large or run the other way; also: potency is read from the fitted curve at half-maximal effect
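Reporter virus HCVcc-Cre (~0.5 moi) infects cells exposed to compound; seeding density 1,000 cells/well with 4 h settling beforehand. Luminescence, 15 sec read, taken 44 h post-infection following a 15 min RT substrate incubation.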
HCMV inh: human cytomegalovirus inhibition; HFF cells, HCMV-luciferase reporter, 72 h; stronger effect = lower value; activity change, negative = inhibition, % at 57.5 µM; 410,000 tested, 4.5% active; AID 1259415; in the data active = activity change below about -60%; inconclusive = no clear call, values can overlap the other calls; inactive = above about -39%
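Compounds were evaluated in HFFs infected with an HCMV luciferase reporter virus (MOI 1 PFU/cell). Luciferase in lysates collected 72 h post infection served as the replication measure.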
VACV mCherry inh: vaccinia inhibition (mCherry reporter). Vaccinia virus mCherry reporter infection, fluorescence. Potency, µM (series often up to 36.5 µM), for inactives: at the top dose activity change, negative = inhibition, actives largely listed as inhibitors. 310,000 tested, 0.63% active. AID 720579; calls by dose curve; tested in A549 cells; also: potency is read from the fitted curve at half-maximal effect; nearly all actives have a fitted effect of over 35% in size
MARV entry inh: blocks Marburg virus binding to or entry into cells. Marburg virus pseudotyped entry inhibition, cell reporter. Potency, µM (highest dose often 37.8 µM), for inactives: at the top dose activity change, negative = inhibition, most hits filed as inhibitors. 300,000 tested, 1.8% active. AID 540276; calls by dose curve; tested in HEK293 cells; also: potency is read from the fitted curve at half-maximal effect
VACV Venus inh: inhibitors of vaccinia virus (Venus reporter); Vaccinia virus Venus reporter expression, fluorescence; Potency, µM (titrated, usually from 36.5 µM), for the others: at the top dose activity change, negative = inhibition, usual class: inhibitors; 330,000 tested, 0.46% active; calls by dose curve; tested in A549 cells; also: potency is read from the fitted curve at half-maximal effect; nearly all actives have a fitted effect of over 30% in size
Lassa entry inh: blocks Lassa virus binding to or entry into cells. Potency, µM (titrated, usually from 37.9 µM), for inactives: top-dose activity change, negative = inhibition, hits mostly inhibitors. AID 540256. Lassa virus pseudotype entry inhibition, cell reporter. 300,000 tested, 1.2% active; calls by dose curve; tested in HEK293 cells; also: potency is read from the fitted curve at half-maximal effect; nearly all actives have a fitted effect of over 50% in size
An asterisk follows results filed as active; i = inactive; ? = inconclusive; nt = no result shown; [ ] = another dose, or the depositor's remark. A selection: hits, their analogues and other compounds. The true share with any hit is near 7.8%. % is scaled to controls: 0 for no effect and ±100 for the full control effect.

SMILES | HCV inhibitor | HCMV inh | VACV mCherry inh | MARV entry inh | VACV Venus inh | Lassa entry inh
COC(=O)C1=C(C)N(Cc2ccccc2)C(=NCC2CC2)NC1c1ccc(Br)cc1 (stereo not drawn) | nt | nt | nt | -10%[14.2 µM] | nt | nt
COc1cccc(NS(=O)(=O)c2c(C)n(C)c(=O)n(C)c2=O)c1 | 14% | -70* | 3% | nt | -1% | nt
COc1ccccc1CNC(=O)c1cnc2ccccn2c1=O | 7% | 41 | i | nt | -17% | nt
COc1ccccc1CCNC(=O)C(=O)NCC(c1ccco1)S(=O)(=O)c1ccc(C)cc1 (stereo not drawn) | nt | 3 | i | nt | -5% | 9%[46.1 µM]
O=C(NCCc1nc(-c2ccccc2Cl)no1)c1ccccc1 | -19% | ? | -10% | nt | -5% | nt
CC(C)N(C(=S)Nc1cc(S(=O)(=O)N2CCOCC2)ccc1Cl)c1ccccc1 | 3% | -9 | -17% | ? | -1% | 0%
O=C(c1cc2c(=O)oc3ccccc3c2s1)N1CCN(c2ccccc2)CC1 | nt | 7 | -14% | 7%[46.1 µM] | 8% | ?
Cc1cccc(OCC(=O)NCC2(N3CCN(C)CC3)CCCCC2)c1 | nt | -32 | 0% | ? | -7% | 11%[46.1 µM]
O=C(NCc1ccco1)c1cc(S(=O)(=O)N2CCCc3ccccc32)ccc1Cl | ? | -67* | i | ? | -25% | ?
Cc1ccc(NC(=O)/C=C/c2ccco2)cc1F | nt | 0 | ? | nt | -20% | ?
CC(C)c1nc2oc3c(NCc4cccnc4)ncnc3c2c2c1CCC2 | 7.1µM* | -11 | nt | -14% | nt | ?
CCCCN(Cc1ccccc1)S(=O)(=O)c1cc(Br)cc2c1N(C(C)=O)C(C)C2 (stereo not drawn) | 5µM* | -65* | -30% | ? | -22% | ?
c1cncc(-c2nn3c(Cn4nnc5ccccc54)nnc3s2)c1 | 21% | 36 | nt | 3.3µM* | nt | 0%
CC(=O)Nc1ccc(S(=O)(=O)NC2(C(F)(F)F)C(=O)Nc3c2c(=O)[nH]c(=O)n3-c2cccc(Cl)c2)cc1 (stereo not drawn) | nt | -5 | -6% | -1%[46.1 µM] | 0% | 1%[46.1 µM]
CCc1c(C)nc2ncnn2c1NCCc1ccccc1 | 28µM* | -35 | nt | ? | nt | 3%
COc1ccc(-c2noc(CSc3nc4ccccc4[nH]3)n2)cc1OC | nt | -60* | -14% | -35%[46.1 µM] | -12% | -17%[46.1 µM]
Cc1ccc(/C=N/NC(=O)Cc2cccs2)o1 | 15% | -74* | -10% | 12% | -9% | 9%
CC(=O)N1CCN(c2ccc(NC(=O)c3ccc([N+](=O)[O-])cc3Cl)cc2)CC1 | 11% | -16 | -29% | ? | -12% | 27%[46.1 µM]
COc1ccc(CN2C(=O)c3ccccc3C(/C=N\OCc3ccc(F)cc3)C2=O)cc1 (stereo not drawn) | 3% | -91* | nt | -25% | 6% | -3%
CN(C)CCNC(=O)/C(=C/c1ccc(-c2cccc(Cl)c2)o1)NC(=O)c1ccccc1 | 11µM* | 12 | -23% | 8.2µM* | -6% | ?
Cc1ccc(COC(=O)c2cc(S(=O)(=O)N3CCCCC3)ccc2N2CCOCC2)cc1 | ? | -27 | -10% | ? | -6% | 7.1µM*
COc1ccc(C)c2sc(NC(=O)CCS(=O)(=O)c3ccccc3)nc12 | ? | -89* | ? | ? | ? | ?
CCn1c(C)nc2cc(C(=O)n3cc(C(=O)c4cc(F)ccc4O)cn3)ccc21 | -1% | nt | nt | nt | nt | nt
Nc1nc(-c2ccc([N+](=O)[O-])cc2)cs1 | -2% | -79* | -13% | ? | -11% | 7%
Nc1ccn(C2OC(COP(=O)(O)O)C(O)C2O)c(=O)n1 (stereo not drawn) | ? | -97* | 32µM* | ? | ? | -15%[46.1 µM]
SMILES | HCV inhibitor | HCMV inh | VACV mCherry inh | MARV entry inh | VACV Venus inh | Lassa entry inh
Cc1nnn(-c2nonc2N)c1C(=O)N/N=C/c1ccccc1O | 5% | -14 | ? | ? | ? | -6%
CCOc1ccc(N(CC(=O)NCc2ccc(F)cc2)S(=O)(=O)c2c(C)noc2C)cc1 | 12% | -7 | i | nt | -10% | nt
c1ccc(Cn2c(CNc3nc4ccccc4n3CCN3CCCCC3)nc3ccccc32)cc1 | 11µM* | -2 | nt | ? | -25% | ?
COc1ccc(-n2c(CNC(=O)c3c(-c4ccccc4)noc3C)nnc2SC)cc1 | nt | nt | i | nt | -9% | nt
CCc1ccc(-n2nc(CO)c(C(=O)NCCCc3ccccc3)n2)cc1 | nt | 47 | 3% | 9%[46.1 µM] | -8% | 8%[46.1 µM]
COc1cc(=O)n2c(c1C(=O)N1CCc3ccccc3C1)CCN(Cc1ccc(CO)o1)CC2 | nt | nt | -12% | nt | -11% | nt
Cn1cc(C(=O)N/N=C/c2ccc3c(c2)OCO3)c2ccccc21 | ? | 6 | ? | 13µM* | -24% | -11%[46.1 µM]
CCc1ccc(S(=O)(=O)c2c(C(=O)c3ccc(C)c(C)c3)cnc3ccccc23)cc1 | nt | 33 | -2%[7.34 µM] | -13%[46.1 µM] | -8%[7.34 µM] | nt
COc1cccc(NC(=O)c2ccc3c(=O)n4nc(Nc5ccccc5OC)sc4nc3c2)c1 | nt | -35 | ? | nt | ? | ?
CCN(CC)CCCNc1nc2ccccc2c2nc(-c3ccncc3)nn12 | ? | ? | ? | 7.9µM* | 11µM* | ?
COCCn1c(C)cc(C2=NNC(=Nc3ccccc3F)SC2)c1C | -19% | -73* | -15% | ? | -7% | 2µM*
N#Cc1c(NCc2ccccc2)ccnc1Cl | -20% | -69* | -6% | -12% | -9% | -23%
Nc1nc(Cl)nc2c1ncn2[C@@H]1O[C@H](COP(=O)(O)OP(=O)(O)OP(=O)(O)O)[C@@H](O)[C@H]1O | nt | nt | nt | -26% | nt | -18%
COC(=O)c1c(C)oc2ccc(NS(=O)(=O)c3cc(OC)ccc3OC)cc12 | 1% | -62* | ? | ? | ? | ?
O=C(NCc1ccco1)c1ccccc1NS(=O)(=O)c1ccc(Cl)s1 | 4% | -26 | -19% | -20%[46.1 µM] | -10% | -18%
COC(=O)C1=C2C=C(C)CC(C)N2C(=O)NC1c1ccccc1 (stereo not drawn) | nt | nt | nt | 30%[14.2 µM] | nt | nt
Cn1c(-c2cccs2)[n+](C)c2ccccc21 | 11µM* | -8 | -14% | ? | -23% | 9%[46.1 µM]
COc1ccc(/C=N/n2c(N)c(S(=O)(=O)c3cccs3)c3nc4ccccc4nc32)cc1OC | 10% | -88* | nt | ? | nt | -10%
COC(=O)c1cc(=O)n(Cc2ccc(F)cc2)c(=Nc2ccccc2)s1 | ? | -14 | nt | nt | nt | nt
